Screen size: about 360,000 compounds; about 7,300 (2%) were called active. What follows is part of a selection rich in actives, with near analogues and random picks from the rest. Values without a mark were called inactive. Rule as the data show it: active = inhibition above about 50%; inactive = the rest.

One may read the inhibition as the change of the read-out against control, counted positive when it falls.

The experiment is described as follows: blockers of TWEAK-induced Fn14 reporter activity – luciferase reporter cells, uHTS, primary screen (AID 1159606). To be noted: TWEAK-stimulated Fn14 reporter cells, luciferase luminescence, 8 h; at 10 µM; stronger effect = higher value.
For `CC(NC(=O)COC(=O)Cn1cc(C(F)(F)F)ccc1=O)c1ccccc1` (centres undefined), the inhibition is 19.7%.

As to `CC1(C(=O)NNC(=S)NCC2CCCO2)CC1(Cl)Cl` (centres undefined), the inhibition was 5.56%.

In the case of `COc1ccccc1C(=O)NCCn1cc(SCC(=O)NCc2ccco2)c2ccccc21`, the inhibition is 8.15%.

Take `CC(=O)c1ccc(S(=O)(=O)N(C)CCCC(=O)N(C)Cc2ccccc2F)cc1`: the inhibition was 13.5%.

In the case of `Cc1[nH]c2ccccc2c1C(=O)C(=O)NCc1nnnn1-c1cccc(F)c1`, the inhibition was 3.05%.

Regarding `C[C@H]1CN([C@@H](C)CO)C(=O)CCCn2cc(nn2)CO[C@@H]1CN(C)S(=O)(=O)c1ccc(-n2cccn2)cc1`, the inhibition is -16.6%.

For `COc1cc(N2C(=O)CC3(CCCC3)CC2=O)cc(OC)c1OC`, the inhibition was 15.3%.

`CC(C)(CCl)C(=O)Nc1ccc(Sc2ccc(F)cc2)cc1`: the inhibition was 60.9% (active).

`O=C(C1CCCO1)N1CCN(C(=O)C23CC4CC(CC(C4)C2)C3)CC1` (centres undefined): the inhibition was -24%.

`CN1CCN(S(=O)(=O)c2ccc(N3CCN(S(=O)(=O)c4cccs4)CC3)nc2)CC1`: the inhibition is -14.8%.

For the compound `CCCSc1nc2c(c(=O)n(C)c(=O)n2C)n1Cc1ccc(C)cc1`, the inhibition is 68.3% (active).

As for `O=c1oc(/C=C/c2ccccc2)nc2ccccc12`, the inhibition was 55.3% (active).

As for `C/C=C(/C)C(=O)OC1Cc2c(ccc3ccc(=O)oc23)OC1(C)C` (centres undefined), the inhibition was 94.7% (active).

For the compound `CC1=CC=CC2=N/C(=N\S(=O)(=O)c3ccc(F)cc3F)c3ccccc3CN12`, the inhibition was -4.26%.

In the case of `CCN(C(=O)CSc1nnc2ccccn12)C1CCS(=O)(=O)C1` (centres undefined), the inhibition was 7.23%.

For the compound `Nc1nc2c(Br)ccc(Br)c2cc1C(=O)NCCc1ccccc1`, the inhibition was 14.3%.

Take `CS/C(=C\C(=O)c1ccco1)Nc1ccccc1Cl`: the inhibition was -3.35%.

Consider `COc1cncc(-c2cnc3sc(NCCc4ccccn4)nn23)c1`, for which the inhibition is 64.8% (active).

Consider `COc1ccc(NC(=O)CN(C)C(=O)/C=C/c2cn(Cc3ccccc3)nc2-c2cccnc2)cc1`, for which the inhibition was -11.2%.

For `Cc1ccc(CN(CC(=O)NCC2CCCO2)S(=O)(=O)c2ccc(C)cc2)cc1` (centres undefined), the inhibition was 5.7%.

On to `C(#CCN1CCOCC1)CCCN1CCOCC1`, for which the inhibition is -1.19%.

As to `Oc1c(CN2CCOCC2)ccc(CN2CCOCC2)c1O`, the inhibition is 2.4%.

Consider `CCOC(=O)c1c(N=CN(C)C)c(C#N)c2n1CCCC2`, for which the inhibition is -13.8%.

Turning to `CCn1c(/C=C/c2ccc([N+](=O)[O-])o2)nc2ccccc2c1=O`, the inhibition is 63.4% (active).

As for `CCCCc1c(-c2ccc(Cl)cc2)ncn1CCc1ccccc1OC`, the inhibition is 26.6%.

As for `COc1ccc(N(CC(=O)Nc2ccc(C)cc2C)S(=O)(=O)c2ccccc2[N+](=O)[O-])c(OC)c1`, the inhibition is 0.97%.

Regarding `Oc1c(CN2CCCC2)cc(COCc2ccccc2)c2cccnc12`, the inhibition was 9.88%.

`COc1ccc(/C=C/C(=O)c2ccc(NS(=O)(=O)c3ccc(C)cc3)cc2)cc1O`: the inhibition is 60.9% (active).

Turning to `COc1ccc(NC(=O)ON=C2c3ccccc3-c3ccccc32)cc1`, the inhibition is 57.8% (active).

For `CCn1c(SCC(=O)Nc2cc(C)c(Cl)cc2OC)nnc1-c1ccco1`, the inhibition is -18.4%.

Consider `Cc1ccc(Oc2cc(NC(=O)CCCn3nc(C)c([N+](=O)[O-])c3C)cc([N+](=O)[O-])c2)cc1`, for which the inhibition is 29.9%.

Take `COc1nc(N(C)C)nc(N2CC(=O)N(CCNS(=O)(=O)c3ccc(C)cc3)C2=N)n1`: the inhibition is -3.28%.

For `CC(=O)N1CCSc2ccc(S(=O)(=O)N3CCC(C)CC3)cc21`, the inhibition is 10.4%.

`Nc1ccccc1SC(C[N+](=O)[O-])c1ccccc1` (centres undefined): the inhibition was 61.3% (active).

As for `Cc1cc(-c2n[nH]c(=S)n2/N=C/C(Br)=C/c2ccccc2)n[nH]1`, the inhibition is 95% (active).

For `Cc1ccc(NNC(=O)C2CCC2)cc1C`, the inhibition is -5.21%.

Consider `CCC(c1nnnn1-c1ccc2c(c1)OCCO2)N1CCN(c2ccc(C(F)(F)F)cn2)CC1` (centres undefined), for which the inhibition was 30.4%.

For the compound `COc1ccc(CNC(=O)c2cc(C(=O)C3CC3)c[nH]2)cc1`, the inhibition was -10.9%.

With `CC(C)Cn1cc(-c2cncc3nccn23)cn1`, the inhibition was 5.78%.

In the case of `COc1cccc(CC2(CO)CCCN(CC3=Cc4cc(OC)ccc4OC3)C2)c1` (centres undefined), the inhibition is 37.8%.

As to `CCC(C)N1C(=O)S/C(=C/c2ccc(Sc3nc4ccccc4[nH]3)o2)C1=O` (centres undefined), the inhibition is 69.5% (active).

As to `CNC(=O)c1c(NC(NC(=O)c2ccco2)C(=O)c2ccc(Cl)cc2)sc2c1CCCC2` (centres undefined), the inhibition was -9.64%.

For the compound `CCCc1c(-c2ccccc2F)ncn1Cc1ccccc1OC`, the inhibition was 2.25%.

As for `O=C(Nc1ccc2c(c1)OCCO2)c1ccc(Cl)c(S(=O)(=O)N2CCCCC2)c1`, the inhibition was 56.7% (active).

`CC(=O)c1ccc(NC(=O)c2ccc3c(Cl)c4c(nc3c2)CCCC4)cc1`: the inhibition was 40.1%.

On to `N/C(=N\OC(=O)Nc1ccccc1)c1ccno1`, for which the inhibition is -22.1%.

Turning to `Cc1cc(Br)cn2c(Cc3ccccc3C(F)(F)F)c(-c3ccc(Cl)cc3)nc12`, the inhibition was 26.9%.

In the case of `CC1(C)CC(=O)C=C(c2ccc(COC(=O)c3cc(F)cc(F)c3)cc2)C1=O`, the inhibition is -6.91%.

For the compound `O=C(NCC1CCC(C(=O)O)CC1)OCc1ccccc1` (centres undefined), the inhibition is 3.36%.

Consider `CCN1C(=O)N[C@@H](c2ccccc2)[C@H](C(C)=O)[C@H]1C`, for which the inhibition was -0.1%.

As to `COCn1c(C(O)c2ccccc2)cc2ccccc21` (centres undefined), the inhibition is 3.63%.

Regarding `CCOc1ccc(Br)cc1S(=O)(=O)N1CCC(C(=O)O)CC1`, the inhibition is 0.18%.

Take `O=C(OC1CC2CC1[C@H]1CCCCN1C2=O)N1CCOCC1` (some centres undefined): the inhibition is 24.2%.

With `CCN(CCCNC(=O)c1ccc2c(c1)NC(=O)CN2C)c1cccc(C)c1`, the inhibition was 82.5% (active).

For `Cc1ccc(-c2noc(CCC(=O)Nc3ccccc3N3CCN(C)CC3)n2)cc1`, the inhibition is 12.3%.

With `COc1ccc(C(C#N)Nc2ccccc2C)cc1` (centres undefined), the inhibition is -0.99%.

Turning to `O=C(NCc1ccccc1)C(=O)NCC1OCCN1S(=O)(=O)c1ccc(Br)cc1` (centres undefined), the inhibition is -2.34%.

As to `Cn1c(SCC(=O)Nc2ccc(Cl)cc2)nc(O)cc1=O`, the inhibition is 80.5% (active).

For `CCOC(=O)c1cc(-c2sc(NC(=O)c3ccccc3)nc2C)n(Cc2ccccc2)n1`, the inhibition was 54.7% (active).

Turning to `CCOC(=O)[C@]12CCC=C1N(Cc1ccco1)C(=O)[C@H](CC(=O)NCc1cccc(C(F)(F)F)c1)C2`, the inhibition was 11.1%.

Regarding `O=c1[nH][nH]c2c1[C@H](c1ccc(Cl)cc1)O[C@H](CCc1ccccc1)C2`, the inhibition was 9.82%.

Take `Cn1c(-c2ccc(F)cc2)cc2onc(-c3ccccc3Cl)c2c1=O`: the inhibition is 6.49%.

As for `O=C(CN1C(=O)/C(=C\c2ccc(C(F)(F)F)cc2)Sc2ccccc21)NCc1ccco1`, the inhibition was 27.1%.

Take `COc1ccc(-c2ccc(CN3C(CC(C)C)C(=O)N(Cc4cn(CC5CCCCC5)nn4)CCS3(=O)=O)cc2)cc1` (centres undefined): the inhibition was 24.8%.

As for `CCc1ccc(Oc2coc3cc(OC(=O)c4cc5ccccc5oc4=O)ccc3c2=O)cc1`, the inhibition is -16.7%.

Turning to `COc1ccc(OC)c(/C(C)=N\NC(=O)c2cc3cc(Cl)ccc3n2C)c1`, the inhibition is 5.37%.

Consider `CC(C)C1Cc2[nH][nH]c(=O)c2C(c2ccc(Cl)cc2)O1` (centres undefined), for which the inhibition is -23.3%.

As to `O=C(Nn1cnc2ccccc2c1=O)c1ccc(F)cc1Cl`, the inhibition was -23.3%.

In the case of `COc1ccc2c(c1)CCC/C2=N\OC(=O)c1ccccc1F`, the inhibition is 36.7%.

For the compound `C/C(=N\NC(=O)c1ccc(C)cc1)C1C(=O)c2ccccc2C1=O`, the inhibition is -2.62%.

Take `COc1ccc(NC(=O)CN(C)C(=O)Cc2coc3cc(C)c(C)cc23)cc1`: the inhibition was -4.06%.

For the compound `Cc1c(Cl)c([N+](=O)[O-])nn1CC(=O)NCCCN1CCOCC1`, the inhibition is 55.9% (active).

For `COc1ccc(/C=C/C(=O)Nc2ccc(C)cc2)cc1S(=O)(=O)N1CCOCC1`, the inhibition is -4.91%.

Take `O=C1C2CCCN2C(=O)N1CCCCN1CCN(c2cccc(C(F)(F)F)c2)CC1` (centres undefined): the inhibition is -4.34%.

For `Cc1ccc(OCC(=O)Nc2ccccc2Sc2ccc(Cl)cc2)c([N+](=O)[O-])n1`, the inhibition was 13.7%.

In the case of `CC(NS(=O)(=O)c1ccc(Cl)cc1)C(=O)Nc1ccc2c(c1)OCCO2` (centres undefined), the inhibition was 32.7%.

As to `COc1ccc(C(=O)OCC(=O)c2ccc(Cl)s2)c(OC)c1OC`, the inhibition was -38.7%.

Regarding `COc1cccc(CN2C(=O)CCC2(C)C(=O)NC2CCCCCC2)c1` (centres undefined), the inhibition was 9.99%.

For `CCOC(=O)[C@H]1Nc2ccc(Cl)cc2[C@@H]2[C@H]1C1CC(c3ccccc31)N2C(=O)OCc1ccccc1` (some centres undefined), the inhibition is -23.5%.

Regarding `O=C(Nc1nc2ccccc2s1)c1ccc2c(c1)OCO2`, the inhibition was 83.7% (active).

As for `S=c1[nH]nc2c3c4c(sc3ncn12)CCCC4`, the inhibition was 3.72%.

`Cc1nc(CNS(=O)(=O)c2ccc(Oc3ccccc3)cc2)cs1`: the inhibition is 23.5%.

For the compound `CCCC(=O)Nc1ccc(C(=O)NCCCn2ccnc2)cc1`, the inhibition is -38.4%.

On to `COc1cc(NC(=O)COC(=O)CSc2ccc3ccccc3c2)c(C)cc1[N+](=O)[O-]`, for which the inhibition was 2.69%.

Take `Cc1ccc(NC(=O)CSc2nn3c(=O)c(C)nnc3s2)cc1Cl`: the inhibition is 8.21%.

For `CC(OC(=O)Cc1ccc(F)cc1)C(=O)N1CCc2ccccc21` (centres undefined), the inhibition was -3.73%.

With `Nc1ccc(S(=O)(=O)Nc2nccc(/C=C/c3ccc(Br)s3)n2)cc1`, the inhibition was -5.92%.

Turning to `CCOc1ccc(N2C(=O)CSC2=NC#N)cc1`, the inhibition was 11.8%.

`O=S1(=O)CSCS(=O)(=O)C1`: the inhibition is -11.8%.

The record behind these values is PubChem BioAssay AID1159606 (Sanford-Burnham Center for Chemical Genomics, 2016).
